Data published in PubChem BioAssay (EPA / NIEHS).
Where “and” joins values, the source holds several entries; their conditions need not be identical. Equal entries are not always repeated. Records with an inconclusive call do not appear. The source holds several records for some structures; these can differ, active in one and inactive in another. Calls of active or inactive are those of the source. The calls were made as follows: active = hit-call score of the fitted dose curve at least 0.9, where 1 is the maximum; inconclusive = response in the unintended direction; inactive = score below 0.9.

Experiments:
[1] = target: Estrogen receptor (Homo sapiens) (UniProt P03372); test: NVS_NR_hER: NovaScreen (NVS) Nuclear Receptor Binding Assay for human Estrogen Receptor (ER) (AID 2283348)
In short: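 Cell-free radioligand binding with protein extracted from MCF7 cells; scintillation counting 18 hours after dosing. Loss of signal versus DMSO baseline read as displacement; primary single-concentration screen at 25 uM in duplicate, actives retested in concentration series.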

[2] = target: Estrogen receptor (Homo sapiens) (UniProt P03372); test: OT_ER_ERaERa_1440: Odyssey Thera (OT) 24-hour HEK293T Protein-Complementation Assay for Estrogen Receptor-alpha/-alpha Homodimer (AID 2283349);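 also: hits raise fluorescence above DMSO for agonists and antagonists alike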
In short: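 Readout is the rise in mean fluorescence from reporter fragment complementation when ERα LBD (aa 310-547) units dimerize in HEK293T cells. Measured 24 h after dosing and analysed as increase over DMSO control.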

[3] = target: Estrogen receptor (Homo sapiens) (UniProt P03372); test: OT_ER_ERaERa_0480: Odyssey Thera (OT) 8-hour HEK293T Protein-Complementation Assay for Estrogen Receptor-alpha/-alpha Homodimer (AID 2283351);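 also: rise in fluorescence from reassembled reporter fragments on ERα LBD homodimer in nucleus or whole cell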
In short: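 HEK293T, stable ERα LBD (aa 310-547) PCA homodimer; 8 h compound exposure; fluorescence intensity, laser scanning cytometer; positive fitting direction, DMSO baseline.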

[4] = target: Estrogen receptor (Homo sapiens) + Estrogen receptor beta (Homo sapiens) (UniProt P03372+Q92731); test: OT_ER_ERaERb_0480: Odyssey Thera (OT) 8-hour HEK293T Protein-Complementation Assay for Estrogen Receptor-alpha/-beta Heterodimer (AID 2283352)
In short: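 Fluorescence intensity readout from a protein-fragment complementation reporter in HEK293T; ER-alpha/ER-beta LBD heterodimer. Dosing 8 h. Gain-of-signal fit relative to DMSO negative control; laser scanning cytometry of whole-well cell population.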

[5] = target: Estrogen receptor beta (Homo sapiens) (UniProt Q92731); test: OT_ER_ERbERb_0480: Odyssey Thera (OT) 8-hour HEK293T Protein-Complementation Assay for Estrogen Receptor-beta/-beta Homodimer (AID 2283357);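 also: active means signal gain over DMSO baseline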
In short: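 Readout: increase in mean fluorescence intensity (nucleus for agonists; nucleus plus cytoplasm for antagonists) relative to DMSO, from a reporter-fragment complementation of human ER-beta LBD homodimer in HEK293T cells dosed 8 hours.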

[6] = target: human Peroxisome Proliferator-activated Receptor alpha (PPARa), PPARA (gene 5465) (UniProt Q07869); test: NVS_NR_hPPARa: NovaScreen (NVS) Nuclear Receptor Binding Assay for human Peroxisome Proliferator-activated Receptor alpha (PPARa) (AID 2283359);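 also: activity means loss of TR-FRET signal versus DMSO baseline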
In short: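 Cell-free binding assay with extracted human protein, read by TR-FRET 1 h after chemical dosing. Loss of signal relative to DMSO baseline indicates binding. Primary screen used duplicate single concentration (25 uM); actives followed up in concentration series.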

PGR (gene 5241) = PGR (gene 5241) (UniProt P06401); test: NVS_NR_hPR: NovaScreen (NVS) Nuclear Receptor Binding Assay for human Progestron Receptor (PR) (AID 2283360);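 also: active means loss of bound radioligand signal versus DMSO baseline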
In short: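 Cell-free radioligand binding using receptor protein extracted from T47D cells, read by scintillation counting 18 hours after dosing. Loss of signal relative to DMSO baseline indicates displacement; primary screen single concentration 25 uM in duplicate, actives followed in concentration series.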

[7] = target: Nuclear receptor subfamily 1 group I member 2 (Homo sapiens) (UniProt O75469); test: NVS_NR_hPXR: NovaScreen (NVS) Nuclear Receptor Binding Assay for human Pregnane X Receptor (PXR) (AID 2283365);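 also: a drop in FRET signal versus DMSO baseline means the compound binds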
In short: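 TR-FRET signal read at 2 h in a cell-free human PXR binding format. DMSO served as negative control and baseline; activity scored as signal loss. Single-concentration duplicate screen (25 uM), then concentration-response follow-up.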

[8] = target: guinea pig Sigma Receptor, Non-selective Binding, SIGMAR1 (gene 100135589) (UniProt Q60492); test: NVS_OR_gSIGMA_NonSelective: NovaScreen (NVS) Nuclear Receptor Binding Assay for guinea pig Sigma Receptor, Non-selective Binding (AID 2283367)
In short: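 Guinea pig brain membranes, cell-free radioligand binding; read 1 h after dosing by filter-based scintillation counting. Loss of signal vs DMSO baseline taken as displacement. Primary screen single concentration 25 uM in duplicate; actives retested in concentration series.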

[9] = target: Peroxisome proliferator-activated receptor gamma (Homo sapiens) (UniProt P37231); test: NVS_NR_hPPARg: NovaScreen (NVS) Nuclear Receptor Binding Assay for human Peroxisome Proliferator-activated Receptor gamma (PPARg) (AID 2283370)
In short: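 FP read-out, 2 h post-dose, cell-free extracted receptor protein. Signal loss vs DMSO negative control = binding activity. Single-conc duplicate HTS at 25 uM; concentration-response follow-up for actives.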

[10] = target: Androgen Receptor/SRC-1 Co-activator, AR (gene 367) (UniProt P10275); test: OT_AR_ARSRC1_0960: Odyssey Thera (OT) 16-hour HEK293T Protein-Complementation Assay for Androgen Receptor/SRC-1 Co-activator (AID 2283353);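 also: actives raise the signal above DMSO so potency reflects increased AR and SRC-1 complex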
In short: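 Split-Venus PCA, AR/SRC-1 fusions, stable HEK293T; 16 h compound exposure; imaged at 488 and 635 nm; N/C ratio (488 nm channel), min 400 cells/image; positive-direction fit, DMSO baseline.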

[11] = target: Androgen Receptor/SRC-1 Co-activator, AR (gene 367) (UniProt P10275); test: OT_AR_ARSRC1_0480: Odyssey Thera (OT) 8-hour HEK293T Protein-Complementation Assay for Androgen Receptor/SRC-1 Co-activator (AID 2283354);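 also: hits raise the complementation signal above DMSO so AC50 marks enhancers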
In short: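 HEK293T cells stably expressing AR and SRC-1 fused to split Venus YFP fragments via (Gly4Ser)2 linkers were read 8 h after compound dosing. Complementation was imaged at 488 and 635nm, and nuclear/cytoplasmic fluorescence ratio (488nm) was taken over ≥400 cells; gain-of-signal versus DMSO.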

[12] = target: Retinoic acid receptor alpha (Homo sapiens) (UniProt P10276); test: NVS_NR_hRARa_Agonist: NovaScreen (NVS) Nuclear Receptor Binding Assay for human Retinoic Acid Alpha Receptor Agonism (RAR) (AID 2283361)
In short: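 Cell-free TR-FRET binding read-out with extracted human RARα protein, read 2 h after compound addition. Gain of signal scored against DMSO baseline. Primary screen at a single 25 uM in duplicate; actives then retested in concentration series.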

[13] = system: guinea pig Dopamine Transporter (DAT), gene 100714898; test: NVS_TR_gDAT: NovaScreen (NVS) Transporter Assay for guinea pig Dopamine Transporter (DAT) (AID 2283369);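 also: active compounds lower bound radioligand signal relative to DMSO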
In short: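 Cell-free striatal membrane prep (guinea pig), 2 h exposure, filtration + scintillation readout of radioligand binding. Single-point 25 uM duplicate; actives rerun singleton, top conc 50 uM.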

[14] = target: human Thyroid Receptor Alpha (TRa), THRA (gene 7067) (UniProt P10827); test: NVS_NR_hTRa_Antagonist: NovaScreen (NVS) Nuclear Receptor Binding Assay for human Thyroid Receptor Alpha Antagonism (TRa) (AID 2283362);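 also: activity is loss of signal relative to DMSO baseline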
In short: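 AlphaLISA chemiluminescent immunoassay readout, taken 1 h post-dosing in a cell-free system with extracted protein. Activity was scored as signal loss against DMSO negative control, from duplicate single-concentration (25 uM) testing followed by concentration-response follow-up.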

[15] = target: Retinoic acid receptor alpha (Homo sapiens) (UniProt P10276); test: NVS_NR_hRAR_Antagonist: NovaScreen (NVS) Nuclear Receptor Binding Assay for human Retinoic Acid Alpha Receptor Antagonism (RAR) (AID 2283358)
In short: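 Cell-free TR-FRET binding assay on extracted receptor protein, run in antagonist mode; signal read 2 hours after chemical dosing. Loss of signal was fitted relative to DMSO baseline. Screened at 25 uM in duplicate, actives followed up in concentration series.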

[16] = target: Glucocorticoid receptor (Homo sapiens) (UniProt P04150); test: NVS_NR_hGR: NovaScreen (NVS) Nuclear Receptor Binding Assay for human Glucocorticoid Receptor (GR) (AID 2283363);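 also: activity is loss of specific radioligand binding signal relative to DMSO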
In short: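 Cell-free radioligand binding with extracted receptor protein, read by filter-based scintillation counting 16 hours after dosing. Loss of specific signal versus DMSO baseline was scored. Primary screen ran in duplicate at 25 uM; actives were followed up in concentration series.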

[17] = target: rat Androgen Receptor (AR), Ar (gene 24208) (UniProt P15207); test: NVS_NR_rAR: NovaScreen (NVS) Nuclear Receptor Binding Assay for rat Androgen Receptor (AR) (AID 2283366)
In short: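 Cell-free radioligand binding on extracts of prostate from testosterone-pretreated rats, read by filter-based scintillation counting 18 h after dosing. Loss of bound signal fitted positively versus DMSO; primary screen in duplicate at 25 uM, actives followed up in concentration series.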

[18] = target: human Adenosine Transporter (Adot), SLC29A1 (gene 2030) (UniProt Q99808); test: NVS_TR_hAdoT: NovaScreen (NVS) Transporter Assay for human Adenosine Transporter (Adot) (AID 2283368)
In short: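 U937-derived membranes, cell-free radioligand binding, filter scintillation 1 h after dosing. 25 uM duplicate screen; hits (e.g. 30% inhibition) run in concentration-response up to 50 uM; loss of signal versus DMSO.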

Androgen Receptor/SRC-1 Co-activator, AR (gene 367), sequence (P10275 whole entry, looked up, the tested form may be a part): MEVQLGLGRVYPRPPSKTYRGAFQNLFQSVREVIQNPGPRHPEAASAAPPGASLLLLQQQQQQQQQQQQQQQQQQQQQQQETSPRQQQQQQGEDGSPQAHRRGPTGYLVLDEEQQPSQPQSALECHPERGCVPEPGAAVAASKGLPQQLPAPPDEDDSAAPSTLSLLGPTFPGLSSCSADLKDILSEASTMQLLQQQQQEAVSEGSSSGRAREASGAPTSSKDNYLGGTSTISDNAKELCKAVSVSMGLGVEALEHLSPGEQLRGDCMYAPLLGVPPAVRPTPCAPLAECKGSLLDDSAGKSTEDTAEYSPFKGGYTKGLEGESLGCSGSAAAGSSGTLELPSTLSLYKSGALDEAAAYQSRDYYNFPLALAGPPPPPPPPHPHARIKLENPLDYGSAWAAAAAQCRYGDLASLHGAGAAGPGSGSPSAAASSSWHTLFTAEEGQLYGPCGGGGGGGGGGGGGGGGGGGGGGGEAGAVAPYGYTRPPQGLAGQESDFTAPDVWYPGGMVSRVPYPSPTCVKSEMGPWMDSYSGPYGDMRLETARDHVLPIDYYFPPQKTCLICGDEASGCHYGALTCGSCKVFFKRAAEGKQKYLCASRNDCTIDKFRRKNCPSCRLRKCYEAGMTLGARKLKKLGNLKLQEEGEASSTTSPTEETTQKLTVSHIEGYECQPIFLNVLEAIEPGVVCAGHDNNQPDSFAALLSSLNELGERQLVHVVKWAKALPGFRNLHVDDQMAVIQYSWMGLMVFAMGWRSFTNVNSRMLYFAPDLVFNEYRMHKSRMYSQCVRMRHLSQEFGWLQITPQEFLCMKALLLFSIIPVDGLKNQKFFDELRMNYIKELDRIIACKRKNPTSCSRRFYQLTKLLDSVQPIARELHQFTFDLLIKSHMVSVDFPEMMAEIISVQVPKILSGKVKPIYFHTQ
human Peroxisome Proliferator-activated Receptor alpha (PPARa), PPARA (gene 5465), sequence (Q07869 whole entry, looked up): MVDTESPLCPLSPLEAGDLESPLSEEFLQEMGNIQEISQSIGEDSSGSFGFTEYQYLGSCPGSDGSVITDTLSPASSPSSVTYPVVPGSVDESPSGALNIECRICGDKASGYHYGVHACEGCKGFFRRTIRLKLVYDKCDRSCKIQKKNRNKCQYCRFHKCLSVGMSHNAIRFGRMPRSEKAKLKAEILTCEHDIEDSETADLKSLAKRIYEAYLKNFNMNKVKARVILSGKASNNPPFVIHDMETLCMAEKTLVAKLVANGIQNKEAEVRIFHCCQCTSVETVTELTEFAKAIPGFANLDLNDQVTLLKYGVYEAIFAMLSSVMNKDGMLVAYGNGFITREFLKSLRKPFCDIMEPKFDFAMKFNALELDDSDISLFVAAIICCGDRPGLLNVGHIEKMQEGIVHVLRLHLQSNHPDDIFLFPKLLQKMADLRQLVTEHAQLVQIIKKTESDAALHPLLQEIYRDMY
Peroxisome proliferator-activated receptor gamma (Homo sapiens), sequence (P37231 whole entry, looked up): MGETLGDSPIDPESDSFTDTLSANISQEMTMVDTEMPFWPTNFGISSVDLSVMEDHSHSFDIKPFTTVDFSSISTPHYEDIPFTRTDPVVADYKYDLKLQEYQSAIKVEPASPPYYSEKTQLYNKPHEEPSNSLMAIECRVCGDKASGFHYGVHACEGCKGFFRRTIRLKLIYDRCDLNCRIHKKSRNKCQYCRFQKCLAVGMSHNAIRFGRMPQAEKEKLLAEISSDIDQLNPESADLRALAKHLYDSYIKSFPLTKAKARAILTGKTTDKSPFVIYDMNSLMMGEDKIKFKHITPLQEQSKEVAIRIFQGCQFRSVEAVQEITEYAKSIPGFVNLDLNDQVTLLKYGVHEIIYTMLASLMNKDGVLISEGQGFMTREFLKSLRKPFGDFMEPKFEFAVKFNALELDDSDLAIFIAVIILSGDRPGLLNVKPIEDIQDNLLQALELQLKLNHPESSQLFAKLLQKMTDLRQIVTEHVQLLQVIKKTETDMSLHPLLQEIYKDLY
Estrogen receptor (Homo sapiens), sequence (P03372 whole entry, looked up, the tested form may be a part): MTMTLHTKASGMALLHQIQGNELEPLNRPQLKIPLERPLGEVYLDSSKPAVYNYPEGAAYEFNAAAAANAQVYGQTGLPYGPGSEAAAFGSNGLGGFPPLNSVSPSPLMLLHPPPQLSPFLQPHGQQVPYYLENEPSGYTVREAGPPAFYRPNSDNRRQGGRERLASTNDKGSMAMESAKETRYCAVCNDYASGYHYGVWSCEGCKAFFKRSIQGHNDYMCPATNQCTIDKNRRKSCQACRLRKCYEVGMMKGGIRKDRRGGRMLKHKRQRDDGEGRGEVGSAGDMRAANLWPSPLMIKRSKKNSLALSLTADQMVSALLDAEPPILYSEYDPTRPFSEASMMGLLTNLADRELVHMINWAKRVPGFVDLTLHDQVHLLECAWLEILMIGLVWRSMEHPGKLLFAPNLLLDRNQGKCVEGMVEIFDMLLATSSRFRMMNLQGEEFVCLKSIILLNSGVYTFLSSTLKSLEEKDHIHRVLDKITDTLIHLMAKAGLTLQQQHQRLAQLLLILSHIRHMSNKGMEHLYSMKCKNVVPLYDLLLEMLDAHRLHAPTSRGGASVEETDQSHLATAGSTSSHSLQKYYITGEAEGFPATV
Estrogen receptor (Homo sapiens) + Estrogen receptor beta (Homo sapiens), sequence (P03372 whole entry, looked up, the tested form may be a part): as above
Estrogen receptor (Homo sapiens) + Estrogen receptor beta (Homo sapiens), sequence (Q92731 whole entry, looked up, the tested form may be a part): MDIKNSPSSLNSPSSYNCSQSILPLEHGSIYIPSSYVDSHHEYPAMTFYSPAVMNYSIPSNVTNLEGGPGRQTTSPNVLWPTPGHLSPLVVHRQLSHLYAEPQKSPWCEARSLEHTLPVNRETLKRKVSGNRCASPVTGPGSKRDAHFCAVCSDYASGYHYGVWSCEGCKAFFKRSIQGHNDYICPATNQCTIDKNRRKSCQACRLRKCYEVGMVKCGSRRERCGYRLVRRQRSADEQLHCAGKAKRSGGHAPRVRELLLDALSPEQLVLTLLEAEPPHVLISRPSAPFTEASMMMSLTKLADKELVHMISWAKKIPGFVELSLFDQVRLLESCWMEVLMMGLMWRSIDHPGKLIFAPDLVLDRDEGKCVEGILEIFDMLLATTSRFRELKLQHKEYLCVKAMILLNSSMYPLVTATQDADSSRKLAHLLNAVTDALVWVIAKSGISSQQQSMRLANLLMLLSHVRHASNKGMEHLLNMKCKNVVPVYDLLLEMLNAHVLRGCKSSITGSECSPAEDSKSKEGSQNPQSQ
human Thyroid Receptor Alpha (TRa), THRA (gene 7067), sequence (P10827 whole entry, looked up): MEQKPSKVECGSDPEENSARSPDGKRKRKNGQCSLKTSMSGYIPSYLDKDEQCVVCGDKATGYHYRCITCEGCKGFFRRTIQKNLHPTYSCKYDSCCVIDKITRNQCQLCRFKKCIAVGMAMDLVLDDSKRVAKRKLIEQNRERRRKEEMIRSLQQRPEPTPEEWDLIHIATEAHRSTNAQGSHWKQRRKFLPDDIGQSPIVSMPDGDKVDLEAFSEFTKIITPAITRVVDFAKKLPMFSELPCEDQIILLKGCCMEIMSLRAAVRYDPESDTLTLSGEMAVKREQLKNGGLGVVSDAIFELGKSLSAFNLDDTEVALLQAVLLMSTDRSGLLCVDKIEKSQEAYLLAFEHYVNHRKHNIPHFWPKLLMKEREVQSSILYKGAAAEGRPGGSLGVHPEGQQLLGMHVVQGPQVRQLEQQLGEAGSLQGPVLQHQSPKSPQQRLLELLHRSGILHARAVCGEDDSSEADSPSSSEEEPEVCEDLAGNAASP
PGR (gene 5241), sequence (P06401 whole entry, looked up): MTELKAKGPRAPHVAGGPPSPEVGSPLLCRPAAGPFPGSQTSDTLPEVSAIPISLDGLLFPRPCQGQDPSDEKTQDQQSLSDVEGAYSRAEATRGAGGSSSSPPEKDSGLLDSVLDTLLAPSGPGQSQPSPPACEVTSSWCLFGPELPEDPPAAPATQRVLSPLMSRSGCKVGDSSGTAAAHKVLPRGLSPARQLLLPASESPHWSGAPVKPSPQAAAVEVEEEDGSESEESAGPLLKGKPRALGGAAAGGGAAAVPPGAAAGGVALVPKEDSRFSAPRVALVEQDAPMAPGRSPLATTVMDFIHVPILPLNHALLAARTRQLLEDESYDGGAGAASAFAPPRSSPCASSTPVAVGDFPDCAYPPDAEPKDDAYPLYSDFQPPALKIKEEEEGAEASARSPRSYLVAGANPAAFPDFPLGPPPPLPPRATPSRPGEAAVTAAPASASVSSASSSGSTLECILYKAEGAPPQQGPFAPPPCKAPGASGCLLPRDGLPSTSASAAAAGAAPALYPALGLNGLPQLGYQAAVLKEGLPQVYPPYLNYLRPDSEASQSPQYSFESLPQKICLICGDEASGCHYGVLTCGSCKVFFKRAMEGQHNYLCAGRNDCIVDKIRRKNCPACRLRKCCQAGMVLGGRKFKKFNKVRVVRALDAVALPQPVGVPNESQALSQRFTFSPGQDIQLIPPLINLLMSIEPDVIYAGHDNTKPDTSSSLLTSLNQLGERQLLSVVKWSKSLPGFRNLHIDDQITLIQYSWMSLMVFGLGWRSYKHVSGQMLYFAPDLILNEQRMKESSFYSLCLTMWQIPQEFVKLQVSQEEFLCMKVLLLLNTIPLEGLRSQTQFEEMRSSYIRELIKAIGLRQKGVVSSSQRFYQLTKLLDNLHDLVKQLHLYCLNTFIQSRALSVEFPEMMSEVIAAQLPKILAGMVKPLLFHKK

For O=C(NC(=O)c1c(F)cccc1F)Nc1ccc(OC(F)(F)C(F)OC(F)(F)F)c(Cl)c1 (stereo not drawn), the outcome [1] was “inactive”, the outcome [2] was “inactive” and the outcome [3] was “inactive”. For the same compound, the outcome [4] was “inactive” and the outcome [5] was “inactive”.
For O=C(O)C(F)(F)C(F)(F)C(F)(F)C(F)(F)C(F)(F)C(F)(F)C(F)(F)F, the outcome [5] was “inactive”, the outcome [6] was “inactive” and the outcome (PGR (gene 5241)) was “inactive”.
CC(C)(C)C(O)/C(=C\c1ccc(Cl)cc1Cl)n1cncn1 (stereo not drawn) was tested, and the outcome [2] was “inactive”, the outcome [3] was “inactive” and the outcome [5] was “inactive”. The AC50 (PGR (gene 5241)) was 667 nM (active), the AC50 [7] was 0.281 µM (active) and the AC50 [8] was 1.25 µM (active). The outcome [9] was “inactive”.
In the case of CCC(C)(C)C(=O)OC1=C(c2ccc(Cl)cc2Cl)C(=O)OC12CCCCC2, the outcome [2] is reported as “inactive”, the outcome [4] is reported as “inactive” and the AC50 [10] is reported as 82.4 µM (active). For the same compound, the outcome [11] was “inactive” and the outcome [12] was “inactive”.
In the case of CC(C)OC(=O)Nc1cccc(Cl)c1, the outcome [2] is reported as “inactive”, the outcome [3] is reported as “inactive” and the outcome [4] is reported as “inactive”. The outcome [13] was “inactive”.
In the case of O=S(=O)(O)C(F)(F)C(F)(F)C(F)(F)C(F)(F)C(F)(F)C(F)(F)C(F)(F)C(F)(F)F, the AC50 [6] is reported as 11.2 µM (active), the outcome [6] is reported as “inactive” and the AC50 (PGR (gene 5241)) is reported as 20.2 µM (active) [middle of 4 runs]. The AC50 [14] was 12 µM (active), the AC50 [7] was 39.6 µM (active) and the AC50 [9] was 16.9 µM (active) [middle of 6 runs].
For Cc1[nH]c(=O)n(C(C)(C)C)c(=O)c1Cl, the outcome [2] was “inactive”, the outcome [3] was “inactive” and the outcome [10] was “inactive”. The outcome [11] was “inactive”.
In the case of CC(C)(C)C(O)C(Oc1ccc(Cl)cc1)n1cncn1 (stereo not drawn), the AC50 [5] is reported as 67.3 µM (active), the outcome [15] is reported as “inactive” and the outcome [6] is reported as “inactive”. The outcome (PGR (gene 5241)) was “inactive”, the outcome [14] was “inactive” and the AC50 [7] was 25 µM (active). The AC50 [13] was 1.08 µM (active) and 1.75 µM (active) and 869 nM (active) and the outcome [9] was “inactive”.
In the case of COP(=S)(OC)Oc1ccc([N+](=O)[O-])cc1, the outcome [3] is reported as “inactive”, the outcome [4] is reported as “inactive” and the outcome [5] is reported as “inactive”. For the same compound, the AC50 (PGR (gene 5241)) was 10300 nM (active), the outcome [14] was “inactive” and the AC50 [8] was 4.69 µM (active). The AC50 [13] was 20.1 µM (active).
OCCOc1ccccc1 was tested, and the outcome [2] was “inactive”, the outcome [3] was “inactive” and the outcome [5] was “inactive”.
In the case of CC[C@H](C)[C@H]1O[C@]2(C=C[C@@H]1C)C[C@@H]1C[C@@H](C/C=C(\C)[C@@H](O[C@H]3C[C@H](OC)[C@@H](O[C@H]4C[C@H](OC)[C@@H](O)[C@H](C)O4)[C@H](C)O3)[C@@H](C)/C=C/C=C3\CO[C@@H]4[C@H](O)C(C)=C[C@@H](C(=O)O1)[C@]34O)O2 (tested in a mixture with another compound), the outcome [2] is reported as “inactive”, the outcome [3] is reported as “inactive” and the AC50 [15] is reported as 12.2 µM (active). For the same compound, the outcome (PGR (gene 5241)) was “inactive”, the AC50 [14] was 12 µM (active) and the AC50 [16] was 8.5 µM (active). The outcome [8] was “inactive” and the outcome [9] was “inactive”.
Oc1ccc(Cl)cc1Cc1ccccc1 was tested, and the AC50 [10] was 50.5 µM (active), the AC50 [11] was 63.2 µM (active) and the AC50 [5] was 12 µM (active). For the same compound, the outcome [15] was “inactive”, the outcome [6] was “inactive” and the AC50 (PGR (gene 5241)) was 16.5 µM (active) [middle of 6 runs]. The outcome [12] was “inactive”, the AC50 [17] was 12.3 µM (active) [middle of 6 runs] and the AC50 [18] was 39.8 µM (active) and 25.2 µM (active) and 36.3 µM (active). The outcome [18] was “inactive”, the AC50 [13] was 12.8 µM (active) [middle of 5 runs] and the outcome [13] was “inactive”. The outcome [9] was “inactive”.
